# Hit rate of the full screen: of about 31,000 sequences, about 1,400 (4.5%) were called active. Shown is part of a subset that was picked to be rich in actives. A number with no mark means an inactive call.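 How the source made its calls: active means median seed-adjusted z-score above 1 or below -1; inactive means the rest.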
# Assay: Novel Modifiers of Survival Motor Neuron (SMN) Protein: Gene Identification via Genome-wide siRNA Screen
# Settings: HEK293T SMN2-luciferase reporter, siRNA knockdown, 72 h; actives lie on both sides
# How it was run: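 Each of three siRNAs per gene is reverse-transfected (1 pmol) into reporter HEK293T cells whose luciferase output tracks SMN protein level. After 72 h culture, ONE-Glo luminescence is control-normalized, log10-transformed and MAD-standardized; Common Seed Analysis deprioritizes seed-driven hits.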
row,Sequence,median seed-adjusted z-score
1,CGUCAAUUCCGGUACACUUTT against PIGM,1.36 (active)
2,GGCCUUUGGUGAAAACCGUTT against CLDN11,0.268
3,GAAGGAGAAUGGUAUCACUTT against GPATCH4,-0.519
4,CGUCGAAUGUUUAAAGUCUTT against ITFG1,-0.417
5,CGGGAGUGGUUUUCAGAGATT against APOC1,0
6,GCCCUUGCCUUAUUGCUGATT against MED20,-1.66 (active)
7,GCAGAGUUUCGUACAAGGATT against KPNA6,-1.54 (active)
8,GCUGAAAUCAAAAAGCGGATT against RAB1B,1.55 (active)
9,GGAGUGACCGGAAACAUCATT against PRKCD,-0.236
10,CAGCCAUGAUAAUAAAGCUTT against RARRES2,-0.125
11,GCUAGUCAAGGUUCCUAAATT against GTF2F2,-1.14 (active)
12,CGGCCUUGAUAAACUGAAATT against SNAPC3,-1.72 (active)
13,GGACUAAACUACCUCCAAATT against KCNE3,-1.33 (active)
14,CCUAUUUGGUGUUAACAUATT against DIRAS1,-0.751
15,GACUCUCUGAGGUAGAAAATT against EPN3,0.184
16,GCUCAUUCCUUCUACAAUUTT against CACNA1G,0.436
17,CCUUCUUCUGGAUACCGAUTT against ABCA9,-0.139
18,AGACCUACACGGUACGCGUTT against THAP11,-1.36 (active)
19,GGGUGAUCGAGGACCCAAATT against COL8A1,-0.848
20,CUAUAGGAAUGUUGAAUAATT against WDR33,3.27 (active)
21,UAACAAAUCCUAUUAGAUUTT against CTBP2,-0.241
22,GAUCUGCAUCAAUACUGAATT against FBLN5,-0.0832

row,Sequence,median seed-adjusted z-score
1,GUGCUAAUCUCAAUACCGATT against ZRANB1,-0.347
2,GCACCUUCCUGCUAAGAUUTT against STAT3,0
3,GCAGGUAGCUCAUAUGUUUTT against WDR31,0.796
4,GACUGUUCGUUUCCCAGAUTT against CHRNA7,-0.485
5,CUACCUCUAUAUCACCAAATT against KDELR1,-0.0168
6,GAUCAAGACUCUGCGCCUATT against HAND1,0.161
7,GGAGUUAUCUGGUGACAAUTT against UROS,-0.248
8,GUCUGUAACUGAGCAAGGATT against YWHAZ,0.721
9,CCUCCGGAGAGAAAAAUGATT against NXF2,-0.0513
10,CCUUAAGAGGGAUGAUAAATT against SAFB,-0.954
11,GCCUACAUGUUUCUGCUGATT against RHO,-0.267
12,GCCUUCGAGUUCCUUGUUUTT against COX6B2,-0.544
13,GCAUUUCUUGGGUUGGUGATT against GABPA,1.43 (active)
14,CAAGCUACGUAGAGAUCUATT against KIFC1,0.0417
15,GAAUGCUCCUUUACCAGAATT against GRB10,-0.0341
16,AGACCGAACUGGUUUCGCUTT against CDKN2C,-0.0789
17,GGAGACUUACUACCUAUAATT against PARD6B,0.315
18,GGUGAAAGGUCAGAUCUAATT against ZNF436,0.00767
19,GGACGGUACUACAGUGUAATT against HDAC8,0.835
20,CACUAGAAAUAACAAUGGATT against TMPRSS11D,-0.0643
21,GGAGGAACUCGAAUCAUUUTT against EIF4EBP2,0.517
22,GGCUAACUCGAUUUAAGCATT against TIGD2,-0.13

row,Sequence,median seed-adjusted z-score
1,GAAUAUUCUCGAUUUAAUATT against PPP1R3D,0
2,GAAGAAUACAAACAGCAAUTT against CRCP,0
3,GGACAAGGGAUUAAUAGUATT against ARID1A,-1.14 (active)
4,ACAUGGACAAUGCCGCAGATT against HSPBP1,0.368
5,GCUACGGCGUGGACAAGAATT against RELB,1.16 (active)
6,GACCUUCCACAGUACAUCATT against MAST3,-0.642
7,GGAUUAUAUUGACAUCAGUTT against DLST,1.16 (active)
8,GAAUUUUGAUGUCAUACGATT against DTNB,-0.142
9,GGUGUUGAGUUUCUGCAAATT against CHMP1A,0
10,GCCCAUUGACUAUUACUUUTT against AR,-0.559
11,GCACUGUCUACAUCCCUGATT against RHCG,0.375
12,GCACUGUGCUCGGAAGUUATT against GLS2,-0.793
13,GGAUAGUUACUGACCGGGATT against NCL,1.33 (active)
14,CCGCGAAUCCAUGACAAUATT against UGCG,0.492
15,GGGUUGCUAGAAAAUCGUATT against USP37,0.0907
16,GACUCAAUGCUACUAUCAATT against ADAM32,1.75 (active)
17,CCAUAACCGCCACACCCUUTT against GPR153,-1.08 (active)
18,GCUACUAUGCUGAAGAUCATT against CDH18,0.21
19,GCAAGAGUCGUUCACCAGATT against MGMT,-0.0549
20,CCUUCUGUAGGAUGCAUUUTT against LY6G5B,-1.29 (active)
21,GUACAUAGAUUCUAGGCAATT against FOXJ3,-0.155
22,AGAACAUCAUCGCGCGGGATT against FOXB1,0.223

row,Sequence,median seed-adjusted z-score
1,GAAUGAUGAUGCAUGCCUUTT against MS4A10,-0.24
2,CCAAGGAGCUUACUAUGGATT against SETDB2,0.417
3,AGAUGUACCUAUGUCAAGATT against OVOL1,-0.0414
4,GCUCCACAGCAUAUGCUCATT against NFIL3,0.4
5,CCAGGCCCAUUCUACAAUATT against PEAR1,0.071
6,CCUUCAUUAAUGAGUCAUATT against ZNF426,0.2
7,CUGUCAAUGUUAUUACUCUTT against TSG101,1.48 (active)
8,CCAGAUGGAUGUACACUGUTT against PDE6C,0.205
9,AGAGUGACCUGAUUGAGCATT against CSNK2B,-1.62 (active)
10,GUGCUAAAUUUAGCUCAAATT against IL2,0.0694
11,GGGACUUCAUGUUCGAGCATT against DNAI2,0.12
12,AAGGGAAAGUGUACUGGUATT against MMP23B,0.288
13,AGACAAUCGUCAUGCAAUUTT against CDC37,0
14,GGAAGAUCCUCUACCAGAATT against LATS2,-0.245
15,GUGGUGGGCUUAUCCUCUATT against NRXN3,0.897
16,GCCCAUCGUGCUUAAAGAATT against RASA3,0.0056
17,GGGACAGGCUGCAAAGAAATT against AARS2,-0.52
18,ACAGCAUUGUCAUUAGACATT against UBR5,0.114
19,CCAUGAUACUCCACUCCCATT against GUCA2A,0.121
20,CAUGUGCUAUCGAAAGUAUTT against TCEB1,1.08 (active)
21,GACUCAUAUGGACCAGUUATT against ZNF460,-0.302
22,CCGUGUUCAUUCCUUUUCATT against ZFP41,0

row,Sequence,median seed-adjusted z-score
1,CCUUCACUAUUGCCCGCAATT against ABCD1,0
2,GCAUGACCCUCGUCACAUATT against THBS1,-0.847
3,GGUAGACUGUCAUCGUGAATT against RAD50,0.266
4,GGAAAGUUGAUUUUUAUGATT against MS4A6E,-0.341
5,CGAUAACGACAGUAAAUCATT against CACNA2D1,-0.541
6,GGAAAUCGUUCAGUAAGAATT against ZNF175,-0.0194
7,UAUGGGCUCUUGAACCAAATT against MTNR1B,-0.393
8,CCAUCUUCACUGACGAGCATT against GSC,0.17
9,GGAGGAUCGUUUAGACAGATT against TCF12,-0.16
10,AAACAAUUCCAGUCCAGUUTT against IL8RA,0.316
11,AGACGGUCCUCUUUCGACATT against LOC442229,0.183
12,GAAAAAGGGUCACCAGAAATT against TSG101,1.48 (active)
13,GAAGAGUGCUUGAAAUUUUTT against GFRA1,0.125
14,GCUGUGCUAUGGGAGUUAATT against ADH1A,0.624
15,GGAAAAACCUUCUACCUGATT against ZNF12,-0.144
16,GAUGAACCCUGGAACUUCATT against ZNF354B,0.393
17,GAUUCCCUGCAUCAACUAATT against SQLE,-1.14 (active)
18,GUAGCAGGGCUGAACCCAUTT against ZMAT5,0.292
19,GCCUUCUCCCUAUUUGAUATT against CALM1,0.355
20,CUACUACUUUAAUCCCUAATT against FDFT1,-0.143
21,CCACGAAGAAUGGAUUGAATT against TRIO,0.42

# Reference: PubChem BioAssay AID1347426 (Functional Genomics Laboratory (NCATS/FGL), 2020)
